According to PubChem BioAssay (EPA / NIEHS):
“And” between values parts separate entries of the source, which are not always exact repeats. Equal entries are not always repeated. Records with an inconclusive call do not appear. The source made the active and inactive calls. The calls were made as follows, unless noted: active = hit-call score of the fitted dose curve at least 0.9, where 1 is the maximum; inactive = score below 0.9.

Key:
[1] = target: human Retinoic Acid Receptor beta (RARb), RARB (gene 5915) (UniProt P10826); assay: ATG_RARb_TRANS: Attagene TRANS-FACTORIAL HepG2 Assay for human Retinoic Acid Receptor beta (AID 2283004; active = hit-call score of the fitted dose curve at least 0.9, where 1 is the maximum)
human Retinoic Acid Receptor beta (RARb), RARB (gene 5915), sequence (P10826 whole entry, looked up, the tested form may be a part): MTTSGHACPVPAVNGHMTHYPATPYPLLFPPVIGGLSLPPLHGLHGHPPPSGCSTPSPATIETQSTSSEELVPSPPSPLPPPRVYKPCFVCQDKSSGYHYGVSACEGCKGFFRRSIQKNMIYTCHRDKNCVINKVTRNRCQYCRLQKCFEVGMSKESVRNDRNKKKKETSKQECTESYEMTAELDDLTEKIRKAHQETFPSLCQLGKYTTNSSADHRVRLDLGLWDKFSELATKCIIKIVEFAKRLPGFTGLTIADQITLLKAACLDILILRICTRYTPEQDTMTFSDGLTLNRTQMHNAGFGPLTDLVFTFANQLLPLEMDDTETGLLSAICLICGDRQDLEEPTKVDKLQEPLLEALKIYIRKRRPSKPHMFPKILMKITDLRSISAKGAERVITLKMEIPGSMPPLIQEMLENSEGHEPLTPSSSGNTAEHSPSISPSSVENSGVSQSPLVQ
Procedure, shortened: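 HepG2 cells were transiently transfected with GAL4-UAS reporter units that report activity of exogenous chimeric NR-Gal4 proteins, then exposed to compound for 24 h. Reporter mRNA was quantified by RT-PCR with capillary electrophoresis fluorescence, as gain of signal over DMSO.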

[2] = system: Thyroperoxidase (TPO), gene 54314; assay: CCTE_Simmons_AUR_rTPO: CCTE's Amplex UltraRed Assay for Thyroperoxidase (TPO) Inhibition, Simmons Lab (AID 2283662; active = hit-call score of the fitted dose curve at least 0.9, where 1 is the maximum;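 as to AC50: potency for loss of signal meaning inhibition of peroxidase activity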)
Procedure, shortened: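 Endpoint is decreased Amplex UltraRed fluorescence after a 30-min, 37C reaction of rat thyroid microsomes with 300 uM H2O2. Eight test concentrations (5 nM–87.5 uM final) in 0.5% DMSO, three biological replicates each.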

[3] = target: Luciferin 4-monooxygenase (Photinus pyralis) (UniProt P08659); assay: CCTE_Simmons_QuantiLum_inhib_2: CCTE's Firefly Luciferase Inhibition Assay, Simmons Lab (AID 2283767; active = hit-call score of the fitted dose curve at least 0.9, where 1 is the maximum;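 as to AC50: potency for inhibitors that lower luciferase luminescence relative to DMSO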)
Luciferin 4-monooxygenase (Photinus pyralis), sequence (P08659 whole entry, looked up): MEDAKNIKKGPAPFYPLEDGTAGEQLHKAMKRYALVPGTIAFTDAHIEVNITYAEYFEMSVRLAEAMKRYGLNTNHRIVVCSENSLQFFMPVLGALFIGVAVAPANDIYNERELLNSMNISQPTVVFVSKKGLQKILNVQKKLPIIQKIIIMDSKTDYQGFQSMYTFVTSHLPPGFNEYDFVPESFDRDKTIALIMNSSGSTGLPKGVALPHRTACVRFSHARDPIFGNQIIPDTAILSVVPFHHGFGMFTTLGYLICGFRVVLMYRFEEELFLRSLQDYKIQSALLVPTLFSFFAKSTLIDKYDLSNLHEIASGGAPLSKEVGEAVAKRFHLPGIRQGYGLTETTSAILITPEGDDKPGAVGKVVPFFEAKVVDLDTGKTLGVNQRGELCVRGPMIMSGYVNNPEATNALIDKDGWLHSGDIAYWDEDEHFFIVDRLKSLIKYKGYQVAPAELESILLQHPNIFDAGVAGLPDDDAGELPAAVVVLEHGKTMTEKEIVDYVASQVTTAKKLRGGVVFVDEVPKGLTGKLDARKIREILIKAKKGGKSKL
Procedure, shortened: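 First, 5 ng purified luciferase in phosphate buffer with BSA is dispensed per well. Next, test chemicals (5 nM to 87.5 uM final, 0.5% DMSO) are added and incubated 30 min at 37C in darkness. Finally, luciferin reagent is injected and luminescence read kinetically.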

[4] = target: human RAR-related Orphan Receptor beta (RORb), RORB (gene 6096) (UniProt Q92753); assay: ATG_RORb_TRANS: Attagene TRANS-FACTORIAL HepG2 Assay for human RAR-related Orphan Receptor beta (RORb) (AID 2283010; active = hit-call score of the fitted dose curve at least 0.9, where 1 is the maximum)
human RAR-related Orphan Receptor beta (RORb), RORB (gene 6096), sequence (Q92753 whole entry, looked up, the tested form may be a part): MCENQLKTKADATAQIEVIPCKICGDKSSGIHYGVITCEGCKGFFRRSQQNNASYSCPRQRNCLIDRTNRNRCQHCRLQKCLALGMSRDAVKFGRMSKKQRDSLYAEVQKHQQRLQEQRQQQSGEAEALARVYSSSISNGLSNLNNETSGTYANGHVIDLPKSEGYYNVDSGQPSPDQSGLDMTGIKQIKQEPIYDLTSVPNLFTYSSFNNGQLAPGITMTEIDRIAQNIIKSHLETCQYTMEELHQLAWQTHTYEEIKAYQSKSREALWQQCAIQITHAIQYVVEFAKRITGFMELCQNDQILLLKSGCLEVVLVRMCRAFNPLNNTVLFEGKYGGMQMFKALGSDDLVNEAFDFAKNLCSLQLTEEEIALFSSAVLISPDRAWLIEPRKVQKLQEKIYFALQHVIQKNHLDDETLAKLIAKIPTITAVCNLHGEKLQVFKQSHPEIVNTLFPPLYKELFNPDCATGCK
Procedure, shortened: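 Transfect HepG2 with multiple GAL4-UAS reporter transcription units; dose chemicals for 24 h; isolate RNA, reverse-transcribe and PCR-amplify reporter sequences; label, digest and resolve fragments by capillary electrophoresis; fit increases relative to DMSO.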

[5] = target: Retinoic acid receptor alpha (Homo sapiens) (UniProt P10276); assay: ATG_RARa_TRANS: Attagene TRANS-FACTORIAL HepG2 Assay for human Retinoic Acid Receptor alpha (RARa) (AID 2283005; active = hit-call score of the fitted dose curve at least 0.9, where 1 is the maximum)
Retinoic acid receptor alpha (Homo sapiens), sequence (P10276 whole entry, looked up, the tested form may be a part): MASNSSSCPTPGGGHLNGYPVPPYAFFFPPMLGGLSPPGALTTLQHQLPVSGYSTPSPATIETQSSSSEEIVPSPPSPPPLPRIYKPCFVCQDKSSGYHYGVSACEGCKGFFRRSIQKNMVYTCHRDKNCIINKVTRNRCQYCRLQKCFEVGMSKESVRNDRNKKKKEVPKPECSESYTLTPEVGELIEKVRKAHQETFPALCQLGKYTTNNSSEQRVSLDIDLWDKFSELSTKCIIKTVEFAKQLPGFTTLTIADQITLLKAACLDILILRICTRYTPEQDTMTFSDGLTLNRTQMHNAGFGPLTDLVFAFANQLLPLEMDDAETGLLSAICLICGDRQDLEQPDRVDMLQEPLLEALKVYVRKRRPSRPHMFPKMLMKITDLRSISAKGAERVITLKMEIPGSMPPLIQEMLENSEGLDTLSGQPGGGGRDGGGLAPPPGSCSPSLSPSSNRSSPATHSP
Procedure, shortened: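 Reporter transcripts, measured by RT-PCR with fluorescent labeling and capillary electrophoresis after 24 h dosing, reflect activity of an exogenous human RARa–GAL4 fusion in transiently transfected HepG2. Fitted for increase relative to DMSO.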

[6] = read-out: Interleukin 6 (IL6), IL6 (gene 3569); assay: BSK_BT_xIL6: BioMAP Diversity Plus: BT Assay for Interleukin 6 (IL6) Biomarker Activity (AID 2284228); conditions: primary human B cells with PBMC
Procedure, shortened: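 Human B cell/PBMC co-culture; secreted IL-6 quantified by Luminex xMAP 24 h after chemical dosing, fitted relative to DMSO. Parallel PBMC viability by Alamar Blue after 1 h pretreatment, 20 ng/mL SEB and TSST-1, 90 h incubation.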

[7] = read-out: Tumor necrosis factor (Homo sapiens) (UniProt P01375); assay: BSK_BT_xTNFa: BioMAP Diversity Plus: BT Assay for Tumor necrosis factor alpha (TNF-alpha) Biomarker Activity (AID 2284230); conditions: primary human B cells with PBMC
Procedure, shortened: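 Endpoint derived in the positive direction versus DMSO vehicle. Cells: B cells together with PBMC, exposed 24 h before TNF-alpha in the medium was read on the Luminex xMAP platform.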

[8] = read-out: Vascular cell adhesion molecule 1 (VCAM1), VCAM1 (gene 7412); assay: BSK_MyoF_VCAM1: BioMAP Diversity Plus: MyoF Assay for Vascular cell adhesion molecule 1 (VCAM1) Biomarker Activity (AID 2284231); conditions: primary human lung fibroblasts
Procedure, shortened: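 Primary human lung fibroblasts (BioMAP MyoF system) dosed with chemical, VCAM-1 measured by ELISA 24 hours later. Fitted in the positive direction against DMSO; parallel SRB staining assessed cytotoxicity.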

[9] = read-out: Collagen I, COL1A1 (gene 1277); assay: BSK_MyoF_CollagenI: BioMAP Diversity Plus: MyoF Assay for Collagen I Biomarker Activity (AID 2284238); conditions: primary human lung fibroblasts
Procedure, shortened: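 Primary human lung fibroblasts (MyoF system) treated 24 h; Collagen I quantified by ELISA and fitted in positive direction against DMSO. Parallel SRB total-protein staining assessed overt cytotoxicity.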

[10] = read-out: Interleukin 17F (IL17F), IL17F (gene 112744); assay: BSK_BT_xIL17F: BioMAP Diversity Plus: BT Assay for Interleukin 17F (IL17F) Biomarker Activity (AID 2284243); conditions: primary human B cells with PBMC
Procedure, shortened: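 Human PBMC co-cultured with B cells, compound exposure 24 h; secreted IL-17F quantified by Luminex xMAP, referenced to DMSO control. PBMC viability measured in parallel by Alamar Blue reduction.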

[11] = read-out: Actin alpha 1 (ACTA1), ACTA1 (gene 58); assay: BSK_MyoF_ACTA1: BioMAP Diversity Plus: MyoF Assay for Actin alpha 1 (ACTA1) Biomarker Activity (AID 2284244); conditions: primary human lung fibroblasts
Procedure, shortened: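 Cells were exposed to chemical for 24 h before a-SMA levels were quantified by ELISA in human lung fibroblasts. Increases were fitted against DMSO as negative control; parallel SRB staining (0.1% after 10% TCA fixation, 560 nm) assessed cytotoxicity.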

[12] = read-out: Basic fibroblast growth factor (bFGF), FGF2 (gene 2247); assay: BSK_MyoF_bFGF: BioMAP Diversity Plus: MyoF Assay for Basic fibroblast growth factor (bFGF) Biomarker Activity (AID 2284246); conditions: primary human lung fibroblasts
Procedure, shortened: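 Chemicals are added to human lung fibroblast cultures and incubated 24 h. bFGF is then measured by ELISA, while parallel cultures receive SRB staining for total protein as a cytotoxicity check. Data are fitted upward against DMSO.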

[13] = read-out: Collagen IV, COL4A1 (gene 1282); assay: BSK_MyoF_CollagenIV: BioMAP Diversity Plus: MyoF Assay for Collagen IV Biomarker Activity (AID 2284247); conditions: primary human lung fibroblasts
Procedure, shortened: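 Human lung fibroblast system, 24 h chemical exposure. Endpoint: Collagen IV by ELISA, upward fit vs DMSO.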

[14] = read-out: Interleukin-8 (IL8), CXCL8 (gene 3576); assay: BSK_MyoF_IL8: BioMAP Diversity Plus: MyoF Assay for Interleukin-8 (IL8) Biomarker Activity (AID 2284261); conditions: primary human lung fibroblasts
Procedure, shortened: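 Human lung fibroblast (MyoF system) cultures dosed for 24 h, then IL-8 measured by ELISA. Response taken relative to DMSO; parallel SRB total-protein staining for cytotoxicity.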

Decorin, DCN (gene 1634) = assay: BSK_MyoF_Decorin: BioMAP Diversity Plus: MyoF Assay for Decorin Biomarker Activity (AID 2284265); conditions: primary human lung fibroblasts
Procedure, shortened: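 Human lung fibroblast cultures were dosed for 24 h, and decorin was then measured by ELISA. Parallel cultures were stained with sulforhodamine B for total protein as a cytotoxicity check. Gain of signal was fitted relative to DMSO.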

[15] = BSK_MyoF_SRB: Viability Assessment in the BioMAP Diversity Plus: MyoF Assay (AID 2284267); conditions: primary human lung fibroblasts;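 also: total protein by SRB absorbance in parallel cultures as cytotoxicity measure; cells assessed 24 h after compound addition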
Procedure, shortened: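 Confluent human lung fibroblasts were exposed to test chemicals for 24 h. Parallel wells were then fixed in 10% TCA, stained with 0.1% sulforhodamine B and measured at 560 nm. DMSO served as baseline for curve fitting.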

[16] = CEETOX_H295R_MTT_cell_viability: Viability Assessment in the CeeTox HT-H295R MTT Assay (AID 2283718)
Procedure, shortened: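 MTT reduction (0.5 mg/ml, 4 h at 37 C; absorbance at 570 and 650 nm) gave viability as background-corrected percent change versus controls. H295R cells had 48 h forskolin (10 uM) prestimulation, then 48 h chemical exposure at 0.1% DMSO.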

[17] = target: Glucocorticoid receptor (Homo sapiens) (UniProt P04150); assay: ATG_GR_TRANS: Attagene TRANS-FACTORIAL HepG2 Assay for human Glucocorticoid Receptor (GR) (AID 2282978; active = hit-call score of the fitted dose curve at least 0.9, where 1 is the maximum;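 also: activators score as hits since higher reporter transcript over DMSO is fitted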); conditions: HepG2 Attagene TRANS GR reporter, mRNA transcription
Glucocorticoid receptor (Homo sapiens), sequence (P04150 whole entry, looked up, the tested form may be a part): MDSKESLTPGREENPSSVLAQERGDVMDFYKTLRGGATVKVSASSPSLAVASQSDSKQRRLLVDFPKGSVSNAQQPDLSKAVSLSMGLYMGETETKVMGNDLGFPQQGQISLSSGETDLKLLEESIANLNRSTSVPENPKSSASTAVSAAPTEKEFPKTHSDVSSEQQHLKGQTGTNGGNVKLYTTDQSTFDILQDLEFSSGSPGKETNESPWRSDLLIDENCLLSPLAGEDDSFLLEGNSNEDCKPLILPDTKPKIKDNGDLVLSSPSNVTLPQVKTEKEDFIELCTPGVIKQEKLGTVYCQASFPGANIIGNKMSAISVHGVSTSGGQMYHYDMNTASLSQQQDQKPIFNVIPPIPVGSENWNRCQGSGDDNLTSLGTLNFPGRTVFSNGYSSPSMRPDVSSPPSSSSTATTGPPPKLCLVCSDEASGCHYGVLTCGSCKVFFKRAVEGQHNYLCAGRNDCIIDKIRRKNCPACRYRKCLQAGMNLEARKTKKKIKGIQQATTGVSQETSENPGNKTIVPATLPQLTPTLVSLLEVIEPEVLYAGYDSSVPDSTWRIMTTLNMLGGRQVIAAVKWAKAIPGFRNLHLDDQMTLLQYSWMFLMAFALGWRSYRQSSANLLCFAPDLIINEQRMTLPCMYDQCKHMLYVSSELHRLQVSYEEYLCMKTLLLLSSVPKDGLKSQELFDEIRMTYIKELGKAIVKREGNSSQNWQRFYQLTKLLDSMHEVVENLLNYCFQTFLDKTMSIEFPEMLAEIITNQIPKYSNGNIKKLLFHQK
Procedure, shortened: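 In this trans-factorial format, exogenous NR-GAL4 chimeric proteins in transfected HepG2 cells regulate GAL4-UAS reporter transcription. After 24 h treatment, reporter mRNA induction relative to DMSO is read by RT-PCR and capillary electrophoresis.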

[18] = CCTE_Harrill_HTTr_CellCount_MCF7: CCTE's Cell Proliferation Assessment for the High-Throughput Transcriptomics (HTTr) Platform, Harrill Lab (AID 2284012; active = hit-call score of the fitted dose curve at least 0.9, where 1 is the maximum;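 also: cells exposed to compound for six hours; intended direction is loss of nuclei count meaning fewer cells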)
Procedure, shortened: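 Cell count served as viability reporter: loss of Hoechst-stained nuclei, counted by high content imaging, marks decreased growth or survival. Exposure was 6 h in MCF-7 cells across eight concentrations, with DMSO as baseline.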

[19] = target: human Retinoic Acid Receptor gamma (RARg), RARG (gene 5916) (UniProt P13631); assay: ATG_RARg_TRANS: Attagene TRANS-FACTORIAL HepG2 Assay for human Retinoic Acid Receptor gamma (RARg) (AID 2283009; active = hit-call score of the fitted dose curve at least 0.9, where 1 is the maximum)
human Retinoic Acid Receptor gamma (RARg), RARG (gene 5916), sequence (P13631 whole entry, looked up, the tested form may be a part): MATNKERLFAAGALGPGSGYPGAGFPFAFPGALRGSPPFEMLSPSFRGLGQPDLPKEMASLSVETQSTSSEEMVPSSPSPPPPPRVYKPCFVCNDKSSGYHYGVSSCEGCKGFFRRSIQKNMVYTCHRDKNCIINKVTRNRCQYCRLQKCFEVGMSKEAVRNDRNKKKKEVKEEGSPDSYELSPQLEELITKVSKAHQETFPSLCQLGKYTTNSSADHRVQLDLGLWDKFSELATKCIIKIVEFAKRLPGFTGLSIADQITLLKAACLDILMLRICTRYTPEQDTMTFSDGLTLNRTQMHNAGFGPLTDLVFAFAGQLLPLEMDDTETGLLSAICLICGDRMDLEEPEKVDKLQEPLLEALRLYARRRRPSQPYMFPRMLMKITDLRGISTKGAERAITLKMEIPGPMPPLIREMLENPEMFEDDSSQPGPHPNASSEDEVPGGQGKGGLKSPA
Procedure, shortened: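 TRANS format measured activity of exogenous NR-GAL4 fusion (RARg) in transfected HepG2 liver cells after 24 h dosing. Induced reporter RNA was detected by RT-PCR/capillary electrophoresis fluorescence, analysed in the positive direction against DMSO.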

Measured: AC50

Tumor necrosis factor (Homo sapiens), sequence (P01375 whole entry, looked up): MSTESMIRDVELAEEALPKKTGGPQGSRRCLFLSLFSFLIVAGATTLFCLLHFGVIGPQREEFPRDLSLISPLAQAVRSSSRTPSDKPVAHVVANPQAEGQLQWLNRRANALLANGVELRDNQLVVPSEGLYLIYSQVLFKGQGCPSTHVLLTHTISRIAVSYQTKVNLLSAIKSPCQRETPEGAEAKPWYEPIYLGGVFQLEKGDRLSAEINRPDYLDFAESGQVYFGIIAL

CCc1cccc(C)c1N(C(=O)CCl)[C@@H](C)COC
inactive: [1]

c1ccc(P(c2ccccc2)c2ccccc2)cc1
active: [2] 40.2 µM
inactive: [3]

CC1OC(C)OC(C)O1 (centres undefined)
inactive: [4]

Nc1ccc(-c2ccc(N)c(N)c2)cc1N
active: [8] 20 µM | [10] 23.6 µM | [11] 20 µM
inactive: [5] | [6] | [7] | [9] | [12] | [13] | [14] | Decorin, DCN (gene 1634) | [15]

CC(C)(C)C(O)C(Oc1ccc(-c2ccccc2)cc1)n1cncn1 (centres undefined)
active: [8] 30 µM | [9] 36.9 µM | [11] 34.5 µM | [12] 33.6 µM | [13] 20 µM | Decorin, DCN (gene 1634) 36.5 µM | [15] 32 µM
inactive: [16] | [6] | [7] | [10] | [14]

O=C(O)CCCc1ccc(N(CCCl)CCCl)cc1
active: [6] 14.8 µM and 20 µM | [7] 23.6 µM and 20 µM | [8] 24.4 µM and 30.1 µM | [10] 20 µM and 15.2 µM
inactive: [9] | [11] | [12] | [13] | [14] | Decorin, DCN (gene 1634) | [15]

Oc1ccc(Cl)cc1
inactive: [1]

CCCCCCCCCCCCCCCC[N+](C)(C)C
active: [2] 51.5 µM | [3] 92.4 µM

CCC(C)c1cc([N+](=O)[O-])cc([N+](=O)[O-])c1OC(=O)C=C(C)C (centres undefined)
active: [6] 20 µM | [7] 30.8 µM | [8] 3.66 µM | [9] 4.1 µM | [10] 29.3 µM | [11] 5.45 µM | [12] 32.6 µM | [13] 12.3 µM | [14] 36.9 µM | Decorin, DCN (gene 1634) 20 µM | [15] 20.8 µM
inactive: [17]

O=C=Nc1ccccc1
inactive: [5] | [2] | [16] | [3] | [18]

COC(=O)c1ccccc1S(=O)(=O)NC(=O)Nc1nc(C)cc(C)n1
inactive: [1] | [19] | [4]

CC1CCCC1.[C-]#[O+].[C-]#[O+].[C-]#[O+].[Mn]
active: [2] 26.4 µM
inactive: [1] | [19] | [3]

O=C1Nc2ccc(Cl)cc2C(c2ccccc2)=NC1O (centres undefined)
inactive: [18]

N#Cc1cc(I)c(O)c(I)c1
inactive: [1] | [5] | [19]

Cc1ccc(OP(=O)(Oc2ccc(C)cc2)Oc2ccc(C)cc2)cc1 (tested in a mixture with another compound)
active: [6] 13.2 µM | [9] 32.6 µM | [10] 24.6 µM | [11] 26.4 µM | [14] 10.2 µM
inactive: [17] | [16] | [7] | [8] | [12] | [13] | Decorin, DCN (gene 1634) | [15]

COc1cc(OC)nc(Oc2cccc(Oc3nc(OC)cc(OC)n3)c2C(=O)O)n1
inactive: [4] | [3]
active: [2] 34.9 µM

Nc1ccc([N+](=O)[O-])cc1N
inactive: [4]

CN(C)N
inactive: [18]

COc1ncc(F)c2nc(S(=O)(=O)Nc3c(F)cccc3F)nn12
inactive: [17] | [18]

CC(C)(O)C#N
inactive: [1] | [5] | [19] | [3] | [18]
active: [2] 36.7 µM

COc1ccc(CO)cc1
inactive: [17]

CCC(=O)c1ccc(Cl)cc1
inactive: [17]

O=[N+]([O-])O.O=[N+]([O-])O.[Cd]
inactive: [4]

Oc1cc(Cl)ccc1Cl
not listed: [2] | [3] | [4] | [5] | [18]
inactive: all other assays above
